In all, about 390,000 compounds went through this assay and about 910 (0.23%) were called active. Roughly 5% stayed inconclusive and do not appear here. The calls are words filed in the database; no cut-off is given here. The entries come from a sample that favours actives as a whole.

The assay deals with T1, Ubiquitin carboxyl-terminal hydrolase 1 (Homo sapiens) (UniProt O94782).
T1 sequence (whole entry): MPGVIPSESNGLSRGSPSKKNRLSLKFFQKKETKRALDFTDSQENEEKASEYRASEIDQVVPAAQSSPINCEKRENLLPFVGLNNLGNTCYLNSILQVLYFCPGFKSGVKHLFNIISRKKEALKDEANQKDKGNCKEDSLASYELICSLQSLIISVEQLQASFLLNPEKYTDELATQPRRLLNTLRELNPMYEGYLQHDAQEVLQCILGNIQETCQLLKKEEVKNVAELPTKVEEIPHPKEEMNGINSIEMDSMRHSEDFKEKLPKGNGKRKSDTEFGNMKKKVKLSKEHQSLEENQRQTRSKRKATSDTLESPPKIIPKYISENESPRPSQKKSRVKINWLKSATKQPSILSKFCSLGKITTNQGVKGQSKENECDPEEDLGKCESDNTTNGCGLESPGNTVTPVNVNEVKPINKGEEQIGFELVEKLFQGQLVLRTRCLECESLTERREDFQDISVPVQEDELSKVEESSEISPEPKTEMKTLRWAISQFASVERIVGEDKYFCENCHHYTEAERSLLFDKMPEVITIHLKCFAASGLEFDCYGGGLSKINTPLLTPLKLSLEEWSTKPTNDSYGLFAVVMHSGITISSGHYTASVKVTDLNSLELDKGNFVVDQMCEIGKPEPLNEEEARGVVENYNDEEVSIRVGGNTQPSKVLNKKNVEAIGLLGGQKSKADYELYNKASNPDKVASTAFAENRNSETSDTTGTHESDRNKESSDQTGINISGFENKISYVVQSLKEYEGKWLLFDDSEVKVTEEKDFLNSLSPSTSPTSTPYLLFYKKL
The assay is described as follows: Inhibitors of USP1/UAF1: Primary Screen. Type of assay: functional.
Regarding `CCOC(=O)C(C)C(C)=O` (stereo unspecified), the Potency was 355 µM (active).

The values are drawn from ChEMBL document CHEMBL1201862, “PubChem BioAssay data set” (2004).
